An excerpt weighted towards active compounds, which were near 3.9% of everything screened.
ALR H2O2 inh: blocks human ALR sulfhydryl oxidase activity; hit rate 3.8% among 290,000; purified ALR, DTT oxidation, H2O2 HRP-luminol luminescence; AID 485317; inhibition, % (no concentration beside the values);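 active = mean replicate inhibition above about 79%, with every replicate also reaching it, limit read from the data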
NSD2 inh: blocks human histone methyltransferase NSD2; hit rate 0.54% among 310,000; inhibition, % at 12.5 µM; NSD2 peptide methylation, AlphaScreen, 120 min; AID 743445; in the data active = inhibition above about 50%
CDK5 p35 inh: CDK5/p35 (human) kinase inhibition. Q00535+Q15078. Recombinant CDK5/p35, ADP-Glo luminescence, 60 min. inhibition, % at 10 µM. hit rate 0.01% among 330,000. AID 488839;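 active = highest replicate inhibition of at least 50% and at least 75% of replicates reaching 50%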;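 also: plate controls were DMSO neutral control for no effect and GW8510 at 10 µM for full effect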
Mot1-301 SUMO: SUMOylation pathway inhibition by Mot1-301 growth rescue | S. cerevisiae Mot1-301 growth rescue, ATP luminescence, 38.5C; percent above DMSO median, 100 means doubled | growth rescue, % at 18.8 µM | hit rate 1% among 320,000;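 active = every valid replicate shows activation above 250% relative to neutral control wells; inactive = the rest, any valid replicate at or below 250%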;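 also: OY570 slx delta 5 strain wells were the positive control but not used for scaling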
CASP6 VEID inh: caspase-6 (human) enzyme inhibition | P55212 | purified caspase-6, Z-VEID-R110 cleavage fluorescence | inhibition, % at 12.5 µM | hit rate 0.53% among 350,000 | AID 686996;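 active = mean inhibition across replicates at least about 35%, with every replicate also reaching that limit, limit read from the data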;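 also: 0% = median of neutral control wells and 100% = no fluorescence left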
Target sequence (P55212 24-179 limits assumed): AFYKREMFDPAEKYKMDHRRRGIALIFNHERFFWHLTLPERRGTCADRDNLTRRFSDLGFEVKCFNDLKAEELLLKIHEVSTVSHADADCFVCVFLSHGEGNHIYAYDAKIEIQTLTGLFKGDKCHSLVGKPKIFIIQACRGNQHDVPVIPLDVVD
Target sequence (P55212 194-293 limits assumed): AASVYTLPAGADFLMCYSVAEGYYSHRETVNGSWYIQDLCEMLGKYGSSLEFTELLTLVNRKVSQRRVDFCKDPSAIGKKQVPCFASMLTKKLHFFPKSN
N-glyco inh: N-linked glycosylation inhibition; reporter increase, % at 12.5 µM; hit rate 0.23% among 360,000; D54 ERlucT glycosylation luciferase reporter, 24 h; percent of 100 nM tunicamycin response; AID 588692;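 active = mean luciferase reporter signal, scaled so untreated is 0 and the glycosylation-blocking control 100, at or above a set limit in every replicate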;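 also: luciferase carries N-glycosylation sites so blocking glycosylation raises the light; 0% = median of neutral control wells and 100% = median of 100 nM tunicamycin wells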
Mot1 SUMO dose: yeast SUMO pathway inhibition in dose response | 2,300 tested, under 10 active | shares compounds with Mot1-301 SUMO | S. cerevisiae Mot1-301 galactose growth, ATP luminescence, 24 h; -100 = growth of slx-deleted rescue strain | growth activity, percent, % at 42 µM;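 active = Signal drops as the depositor expects, and the fitted half-maximal dose is no more than ten times the top valid tested dose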;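 also: more negative values mean stronger growth rescue toward the control strain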
* marks the source's active call; other numbers are inactive results.

COc1cccc(OC)c1OCC(O)CN1CCN(c2ccccc2)CC1 (configuration not stated) was read as ALR H2O2 inh 64, NSD2 inh 3, CDK5 p35 inh -2, Mot1-301 SUMO active, N-glyco inh 2 and Mot1 SUMO dose 0.
For NC(=O)CC(NC(=O)Cc1ccc(Br)cc1)c1ccc(NC2CCCCCCC2)c([N+](=O)[O-])c1 (configuration not stated) the results were CDK5 p35 inh 2, CASP6 VEID inh 0 and N-glyco inh 13.
Screening COCCn1c(SCc2ccc(Cl)cc2)nc2c1c(=O)[nH]c(=O)n2C returned ALR H2O2 inh -21, NSD2 inh -4, CDK5 p35 inh 0, Mot1-301 SUMO active, CASP6 VEID inh 2, N-glyco inh 1 and Mot1 SUMO dose 0.
`O=C(c1[nH]c(C(F)(F)F)nc1-c1ccccc1)N1CCc2c([nH]c3ccccc23)C1` gave CASP6 VEID inh 3 and N-glyco inh 5.
For C[C@@H]1CCCCO[C@@H](CN(C)C(=O)Nc2cccc3ccccc23)[C@@H](C)CN([C@H](C)CO)C(=O)c2cc(NC(=O)Nc3ccc4c(c3)OCO4)ccc2O1 the results were CASP6 VEID inh 2.
Screening Cc1cc(C(F)(F)F)c(C#N)c(=O)[nH]1 returned ALR H2O2 inh 3, NSD2 inh 0, CDK5 p35 inh -1, Mot1-301 SUMO active, N-glyco inh 0 and Mot1 SUMO dose 0.
For Cc1ccc(F)cc1NS(=O)(=O)c1ccc(Cl)s1 the results were NSD2 inh -1, CDK5 p35 inh 0, Mot1-301 SUMO 378*, N-glyco inh 2 and Mot1 SUMO dose 1.
`Oc1c(Br)cc(Br)cc1CNc1cnc2ccccc2c1` gave ALR H2O2 inh -29, NSD2 inh 2, CDK5 p35 inh 1, Mot1-301 SUMO -6, CASP6 VEID inh -1 and N-glyco inh 1.
Cc1ccc(C(=O)N/C(=C\c2cccs2)C(=O)NCCc2c[nH]c3ccccc23)cc1 was read as ALR H2O2 inh -8, NSD2 inh -2, CDK5 p35 inh -2, Mot1-301 SUMO 494*, N-glyco inh 42* and Mot1 SUMO dose 0.
For Cc1ccc(C(=O)c2cc([N+](=O)[O-])ccc2N2CCCCC2)cc1C the results were ALR H2O2 inh -5, NSD2 inh 7, CDK5 p35 inh 0, Mot1-301 SUMO 500*, N-glyco inh 18 and Mot1 SUMO dose 0.
O=S(=O)(c1cccc(-c2nnco2)c1)N1CCCC1 was read as ALR H2O2 inh 2, NSD2 inh -1, CDK5 p35 inh 0, Mot1-301 SUMO active, CASP6 VEID inh -1, N-glyco inh 2 and Mot1 SUMO dose 0.
`CCNC(=O)/C(C#N)=C/c1c(N2CCCCCC2)nc2ccccn2c1=O` gave NSD2 inh 25, CDK5 p35 inh 0, Mot1-301 SUMO 748*, CASP6 VEID inh -1, N-glyco inh 0 and Mot1 SUMO dose 0.
Cc1nc(N)c(Cc2ccccc2F)c(N)n1 was read as ALR H2O2 inh -1, NSD2 inh 1, CDK5 p35 inh -1, Mot1-301 SUMO 433*, CASP6 VEID inh 3, N-glyco inh -2 and Mot1 SUMO dose 1.
Screening CC(=O)c1ccc(O)c(CSc2nncn2C)c1 returned ALR H2O2 inh -8, CDK5 p35 inh 1, Mot1-301 SUMO -8, CASP6 VEID inh -5 and N-glyco inh 1.
COc1ccc(C2=C(N)c3ccccc3C2=O)cc1 was read as ALR H2O2 inh -1, NSD2 inh 7, CDK5 p35 inh 7, Mot1-301 SUMO 457*, N-glyco inh -3 and Mot1 SUMO dose -2.
`Cc1noc(C)c1Cc1ccc(O)cc1` gave ALR H2O2 inh 30, NSD2 inh 0, CDK5 p35 inh 1, Mot1-301 SUMO 472*, N-glyco inh 0 and Mot1 SUMO dose -1.
